Assay results from PubChem BioAssay (NCI).
This is part of a sample that, as a whole, favours compounds with a hit. Of some 83,000 tested, about 20% had one in any assay.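 Treatment: one concentration, 48 hours, 96-well format. Scoring: percent growth, with anything below 10 considered active.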 Values without a mark were called inactive. Activity calls are given as the source filed them.

How the values were obtained:
Test in all cases: NCI-60 one-dose screen, 48 h (100 = growth as untreated, 0 = no growth, -100 = all killed)
Conditions in all cases: 10 µM unless noted
[1] = test system: SR leukemia
[2] = test system: RPMI-8226 leukemia
[3] = test system: OVCAR-8 ovarian
[4] = test system: OVCAR-5 ovarian
[5] = test system: OVCAR-4 ovarian
[6] = test system: SK-OV-3 ovarian
[7] = test system: IGROV1 ovarian
[8] = test system: OVCAR-3 ovarian
[9] = test system: HS 578T breast
[10] = test system: NCI/ADR-RES ovarian
[11] = test system: T-47D breast
[12] = test system: BT-549 breast
[13] = test system: MDA-MB-435 melanoma
[14] = test system: SW-620 colon
[15] = test system: MCF7 breast
[16] = test system: HCT-116 colon
[17] = test system: HCC-2998 colon
[18] = test system: KM12 colon

| SMILES | growth [1] | growth [2] | growth [3] | growth [4] [%] | growth [5] | growth [6] [%] | growth [7] | growth [8] | growth [9] | growth [10] | growth [11] [%] | growth [12] | growth [13] | growth [14] | growth [15] | growth [16] | growth [17] | growth [18] |
| --- | --- | --- | --- | --- | --- | --- | --- | --- | --- | --- | --- | --- | --- | --- | --- | --- | --- | --- |
| COc1ccc(C(O)c2cc3c(N)c(C(=O)Nc4cccc(Br)c4C)sc3nc2C)cc1 (centres undefined) | 1.86% (active) | 7.3% (active) | 17.4% | 39.6 | 47.4% | 30.8 | 24.8% | -14.4% (active) | 21.8% | 14.1% | 51.8 | 42.3% | 8.91% (active) | 25.9% | 22.1% | 13.2% | 16.2% | 11.1% |
| COC(=O)C1=C(C(=O)ONCCN(C)C)C2C=CC1(C(Cc1ccccc1)Nc1ccc(F)cc1)O2 (centres undefined) | 10.7% | 71.2% | 97.7% | 100 | 94.5% | 104 | 92.4% | 39.9% | 125% | 102% |  | 122% | 101% | 51.8% | 97.5% | -48.9% (active) | 107% | 94.8% |
| CCN(CC)CCCC(Nc1c2ccc(Cl)cc2nc2ccc(OC)cc12)c1ccc(Cl)cc1 (centres undefined) | -32.9% (active) | -18.6% (active) | -37.7% (active) | 33.7 | 20.3% | 64.9 | -15.3% (active) | -17.6% (active) | -47.7% (active) | -13.3% (active) |  | 43.4% | -88.2% (active) | -75.8% (active) | -73.8% (active) | -88.8% (active) | -75.4% (active) | -56.9% (active) |
| COc1cc(C2CC(c3cccc(Nc4ccncc4)c3)=NN2c2ccc(Cl)cc2)cc(OC)c1OC (centres undefined) | 2.48% (active) | -18.7% (active) | -26.5% (active) | 72.1 | 6.52% (active) | 64.5 | 4.16% (active) | -25.3% (active) | 27.8% | 42.7% |  | 107% | -88.3% (active) | -66.6% (active) | -36.1% (active) | 105% | -36.2% (active) | -74.5% (active) |
| Cc1cc(C)c(C=O)c(C)c1 | 105% | 89.8% | 94.2% | 98.5 | 108% | 74.7 | 111% | 107% | 104% | 107% |  | 91.4% | 103% | 95% | 106% | 83.1% | 108% | 105% |
| COc1cccc(CNCCN2C(=O)c3ccc4c5c(ccc(c35)C2=O)C(=O)N(CCNCc2cccc(OC)c2)C4=O)c1 | -27.8% (active) | -14.8% (active) | 68.3% | 120 | 75.9% | 114 | 75.9% | 24.6% | 121% | 88.8% |  | 96.1% | 118% | -33% (active) | 9.83% (active) | -41.6% (active) | 97.8% | 82.4% |
| O=C1OC(=O)C2C1CC=CC2c1ccccc1 (centres undefined) | 55% | 93.8% | 95.3% | 85.6 | 83.4% | 81.8 | 84.6% | 104% | 76.7% | 91.1% |  | 93.1% | 102% | 86.7% | 89% | 97.3% | 79.9% | 84.8% |
| COc1cc2nc(Cc3ccc(C)cc3)[nH]c(=O)c2cc1OC | 100% | 88.2% | 104% | 102 | 108% | 113 | 109% | 109% | 100% | 102% |  | 229% | 119% | 101% | 104% | 117% | 106% | 109% |
| COc1cc(CNC(=O)CCCCC[P+](c2ccccc2)(c2ccccc2)c2ccccc2)c(OC)c2c1OCO2 | 22.9% | 1.67% (active) | 75.3% | 99.5 | 23.7% | 127 | 41.8% | 44.5% | 78% | 105% |  | 37.8% | 39% | 70.7% | 67.4% | 50.4% | 57.6% | 45.6% |
| COc1cc(NCCCN(CC(C)C)CC(C)C)c2ncccc2c1 | 84.9% | 78% | 94.5% | 114 | 17.2% | 90.1 | 80.3% | 69.5% | 92.3% | 79.8% |  | 80.4% | 115% | 67.4% | -43.4% (active) | 62% | 86.4% | 84.7% |
| O=C1CCCCCCCCC(O)C(O)CCCC(c2cccs2)O1 (centres undefined) | -12.3% (active) | 87.1% | 99% | 95.3 | 78.8% | 82.1 | 97.8% | 102% | 103% | 91.1% |  | 122% | 99.3% | 103% | 95.9% | 89.8% | 118% | 100% |
| COc1ccc(NS(=O)(=O)c2ccc(C)cc2)c([N+](=O)[O-])c1 | 100% | 96.7% | 104% | 106 | 115% | 105 | 102% | 106% | 95.7% | 95.9% |  | 104% | 111% | 103% | 99.7% | 106% | 99.6% | 104% |
| COC(=O)CCCCCCCCC1(C)C=CC(C(C)O)=CC1 (centres undefined) | 89.8% | 103% | 105% | 120 | 110% | 110 | 99.7% | 111% | 117% | 102% |  | 108% | 112% | 91.2% | 101% | 99.7% | 98.7% | 99.8% |
| CCC(C)N(CCNc1cc(OC)cc2cccnc12)CCC(C)C (centres undefined) | 51.8% | 94.1% | 86.6% | 102 | 26% | 68.3 | 66.4% | 64% | 82.9% | 85.5% |  | 90.8% | 107% | 58.4% | 25.7% | 64.9% | 79.1% | 77.6% |
| CCN1C(=O)N(CC)C2NC(SC)=NC21 (centres undefined) | 107% | 157% | 104% | 88.9 | 103% | 104 | 102% | 102% | 94.1% | 99.7% |  | 103% | 102% | 97.6% | 99.3% | 104% | 99.3% | 102% |
| COc1ccc(-c2c[nH]c(C(=O)O)c2-c2cc(OC)c3c(c2OC)OCO3)cc1 | 106% | 140% | 101% | 96.5 | 100% | 119 | 103% | 109% | 99.9% | 99.2% |  | 103% | 104% | 103% | 103% | 106% | 100% | 105% |
| CS(=O)(=O)Nc1cc(-c2ccc3ncnc(Nc4ccc5[nH]ncc5c4)c3c2)cnc1Cl | 63.2% | 102% | 86% | 59.8 | 84.7% | 76 | 42.5% | 59.2% | 21.7% | 91.2% |  | 69.3% | 75% | 90.8% | 38.5% | 92.2% | 92% | 102% |
| CCCc1cc2c(cc1Br)OCO2 | 111% | 113% | 96.1% | 96.5 | 114% | 103 | 111% | 113% | 99.8% | 98.5% |  | 82.7% | 110% | 112% | 95% | 84.5% | 103% | 113% |
| Clc1ccc(C2CC(c3cccc(Nc4ccncc4)c3)=NN2c2ccccc2)cc1 (centres undefined) | 2.19% (active) | 1.08% (active) | -7.33% (active) | 82.6 | 45.5% | 81.4 | 25.9% | 64.4% | 83.9% | 78.8% |  | -75.9% (active) | -46.1% (active) | -79.8% (active) | 4.93% (active) | -79.6% (active) | -31.5% (active) | -7.31% (active) |
